Reference: ChEMBL document CHEMBL1961873, “Compounds: GSK PKIS; Assays: Nanosyn kinase panel” (2012)

Tests used:
[1] = molecular target: Death-associated protein kinase 1 (Homo sapiens) (UniProt P53355); details: at 1 µM;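 further: each value is a mean inhibition figure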
[2] = molecular target: T1, Serine/threonine-protein kinase DCLK2 (Homo sapiens) (UniProt Q8N568); details: at 0.1 µM
T1 sequence (whole entry): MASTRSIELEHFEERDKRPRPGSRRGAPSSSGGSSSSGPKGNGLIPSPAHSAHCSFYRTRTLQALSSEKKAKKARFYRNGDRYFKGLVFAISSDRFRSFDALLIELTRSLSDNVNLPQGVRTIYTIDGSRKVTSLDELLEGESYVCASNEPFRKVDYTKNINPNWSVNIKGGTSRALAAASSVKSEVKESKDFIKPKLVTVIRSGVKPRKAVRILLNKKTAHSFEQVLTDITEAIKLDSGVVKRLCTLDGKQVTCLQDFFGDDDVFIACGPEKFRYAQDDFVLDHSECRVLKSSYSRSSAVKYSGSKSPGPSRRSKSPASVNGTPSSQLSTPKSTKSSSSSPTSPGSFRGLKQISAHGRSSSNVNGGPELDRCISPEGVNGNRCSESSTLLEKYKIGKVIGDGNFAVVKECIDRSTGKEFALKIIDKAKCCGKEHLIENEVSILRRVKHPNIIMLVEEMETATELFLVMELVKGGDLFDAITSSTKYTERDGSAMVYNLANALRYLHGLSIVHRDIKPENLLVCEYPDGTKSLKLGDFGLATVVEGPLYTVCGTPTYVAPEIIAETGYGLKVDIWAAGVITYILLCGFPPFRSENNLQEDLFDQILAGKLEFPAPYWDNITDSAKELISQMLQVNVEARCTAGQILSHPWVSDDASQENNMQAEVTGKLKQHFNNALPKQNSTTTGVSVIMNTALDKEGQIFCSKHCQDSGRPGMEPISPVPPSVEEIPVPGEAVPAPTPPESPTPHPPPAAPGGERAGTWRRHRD

[3] = molecular target: T1, Serine/threonine-protein kinase DCLK2 (Homo sapiens); details: at 1 µM
[4] = molecular target: MAP kinase-activated protein kinase 2 (Homo sapiens) (UniProt P49137); details: at 0.1 µM
[5] = molecular target: MAP kinase-activated protein kinase 2 (Homo sapiens) (UniProt P49137); details: at 1 µM
[6] = molecular target: MAP kinase-activated protein kinase 3 (Homo sapiens) (UniProt Q16644); details: at 0.1 µM
[7] = molecular target: MAP kinase-activated protein kinase 3 (Homo sapiens) (UniProt Q16644); details: at 1 µM
[8] = molecular target: Serine/threonine-protein kinase MARK1 (Homo sapiens) (UniProt Q9P0L2); details: at 0.1 µM
[9] = molecular target: Serine/threonine-protein kinase MARK1 (Homo sapiens) (UniProt Q9P0L2); details: at 1 µM
[10] = molecular target: MAP/microtubule affinity-regulating kinase 3 (Homo sapiens) (UniProt P27448); details: at 0.1 µM
[11] = molecular target: MAP/microtubule affinity-regulating kinase 3 (Homo sapiens) (UniProt P27448); details: at 1 µM
[12] = molecular target: T2, MAP/microtubule affinity-regulating kinase 4 (Homo sapiens) (UniProt Q96L34); details: at 0.1 µM
T2 sequence (whole entry): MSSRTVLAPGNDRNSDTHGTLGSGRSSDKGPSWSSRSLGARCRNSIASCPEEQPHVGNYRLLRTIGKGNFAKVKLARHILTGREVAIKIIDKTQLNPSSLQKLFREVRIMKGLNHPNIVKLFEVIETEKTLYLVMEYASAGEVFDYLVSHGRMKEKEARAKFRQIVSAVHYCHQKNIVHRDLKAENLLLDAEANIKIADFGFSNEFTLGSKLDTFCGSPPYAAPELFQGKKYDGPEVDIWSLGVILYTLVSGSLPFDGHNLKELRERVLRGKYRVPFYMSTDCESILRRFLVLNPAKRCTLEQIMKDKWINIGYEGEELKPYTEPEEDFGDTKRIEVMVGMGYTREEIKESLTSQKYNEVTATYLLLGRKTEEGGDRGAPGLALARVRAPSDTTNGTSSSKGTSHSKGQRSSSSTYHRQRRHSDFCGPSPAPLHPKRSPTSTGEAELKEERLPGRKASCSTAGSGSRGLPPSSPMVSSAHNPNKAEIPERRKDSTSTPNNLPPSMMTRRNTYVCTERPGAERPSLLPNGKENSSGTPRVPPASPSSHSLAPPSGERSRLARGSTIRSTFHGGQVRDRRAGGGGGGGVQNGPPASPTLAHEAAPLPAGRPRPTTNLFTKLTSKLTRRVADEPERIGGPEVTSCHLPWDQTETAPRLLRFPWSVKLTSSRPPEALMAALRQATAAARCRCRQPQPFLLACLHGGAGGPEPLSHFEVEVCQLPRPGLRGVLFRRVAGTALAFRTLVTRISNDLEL

[13] = molecular target: T2, MAP/microtubule affinity-regulating kinase 4 (Homo sapiens); details: at 1 µM
[14] = molecular target: Maternal embryonic leucine zipper kinase (Homo sapiens) (UniProt Q14680); details: at 0.1 µM
[15] = molecular target: Maternal embryonic leucine zipper kinase (Homo sapiens) (UniProt Q14680); details: at 1 µM
[16] = molecular target: MAP kinase-interacting serine/threonine-protein kinase 1 (Homo sapiens) (UniProt Q9BUB5); details: at 0.1 µM
[17] = molecular target: MAP kinase-interacting serine/threonine-protein kinase 1 (Homo sapiens) (UniProt Q9BUB5); details: at 1 µM
[18] = molecular target: MAP kinase-interacting serine/threonine-protein kinase 2 (Homo sapiens) (UniProt Q9HBH9); details: at 0.1 µM
[19] = molecular target: MAP kinase-interacting serine/threonine-protein kinase 2 (Homo sapiens) (UniProt Q9HBH9); details: at 1 µM
[20] = molecular target: Serine/threonine-protein kinase MARK2 (Homo sapiens) (UniProt Q7KZI7); details: at 0.1 µM;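 further: mean percent inhibition of PAR-1Balpha kinase activity, reported from the GSK PKIS screen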
Sequence of Serine/threonine-protein kinase MARK2 (Homo sapiens) (Q7KZI7 whole entry): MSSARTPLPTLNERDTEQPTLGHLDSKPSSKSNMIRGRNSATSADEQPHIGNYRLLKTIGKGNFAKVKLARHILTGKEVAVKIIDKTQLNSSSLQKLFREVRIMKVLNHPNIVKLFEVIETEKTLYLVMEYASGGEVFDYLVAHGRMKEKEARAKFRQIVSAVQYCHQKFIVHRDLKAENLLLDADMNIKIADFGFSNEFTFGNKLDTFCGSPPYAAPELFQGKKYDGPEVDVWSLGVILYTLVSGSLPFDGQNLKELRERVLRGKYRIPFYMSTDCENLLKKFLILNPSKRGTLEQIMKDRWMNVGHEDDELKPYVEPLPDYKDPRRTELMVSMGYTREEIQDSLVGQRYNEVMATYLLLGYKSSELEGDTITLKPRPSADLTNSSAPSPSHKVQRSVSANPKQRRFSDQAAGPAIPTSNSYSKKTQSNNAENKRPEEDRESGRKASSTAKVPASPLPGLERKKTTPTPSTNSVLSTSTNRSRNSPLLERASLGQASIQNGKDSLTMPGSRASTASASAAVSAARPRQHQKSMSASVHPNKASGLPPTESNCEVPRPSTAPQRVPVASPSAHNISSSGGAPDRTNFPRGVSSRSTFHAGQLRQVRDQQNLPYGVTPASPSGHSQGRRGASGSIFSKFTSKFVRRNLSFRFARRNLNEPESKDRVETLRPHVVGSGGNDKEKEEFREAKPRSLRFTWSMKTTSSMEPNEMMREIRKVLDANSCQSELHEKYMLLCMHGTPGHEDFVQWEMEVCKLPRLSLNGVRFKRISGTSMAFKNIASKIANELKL

Sequence of MAP/microtubule affinity-regulating kinase 3 (Homo sapiens) (P27448 whole entry, looked up): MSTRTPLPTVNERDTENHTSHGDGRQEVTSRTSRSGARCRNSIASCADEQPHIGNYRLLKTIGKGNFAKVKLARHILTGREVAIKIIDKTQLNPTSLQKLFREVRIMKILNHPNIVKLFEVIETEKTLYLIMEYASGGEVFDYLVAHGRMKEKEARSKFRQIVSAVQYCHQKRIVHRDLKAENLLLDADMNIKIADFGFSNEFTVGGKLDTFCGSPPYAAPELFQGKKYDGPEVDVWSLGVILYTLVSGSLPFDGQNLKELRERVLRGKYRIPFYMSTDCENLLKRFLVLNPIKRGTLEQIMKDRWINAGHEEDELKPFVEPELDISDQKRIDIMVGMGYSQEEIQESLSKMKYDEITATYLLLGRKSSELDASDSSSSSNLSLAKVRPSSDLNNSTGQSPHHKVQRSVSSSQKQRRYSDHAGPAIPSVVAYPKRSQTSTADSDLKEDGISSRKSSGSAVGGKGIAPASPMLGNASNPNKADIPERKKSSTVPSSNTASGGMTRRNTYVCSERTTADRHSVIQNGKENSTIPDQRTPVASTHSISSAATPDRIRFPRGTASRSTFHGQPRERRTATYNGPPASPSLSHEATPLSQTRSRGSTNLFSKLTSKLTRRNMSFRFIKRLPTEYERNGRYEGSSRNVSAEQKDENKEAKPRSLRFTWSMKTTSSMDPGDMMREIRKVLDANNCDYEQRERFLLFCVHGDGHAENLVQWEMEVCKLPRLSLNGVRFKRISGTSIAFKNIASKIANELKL
Sequence of Death-associated protein kinase 1 (Homo sapiens) (P53355 whole entry, looked up): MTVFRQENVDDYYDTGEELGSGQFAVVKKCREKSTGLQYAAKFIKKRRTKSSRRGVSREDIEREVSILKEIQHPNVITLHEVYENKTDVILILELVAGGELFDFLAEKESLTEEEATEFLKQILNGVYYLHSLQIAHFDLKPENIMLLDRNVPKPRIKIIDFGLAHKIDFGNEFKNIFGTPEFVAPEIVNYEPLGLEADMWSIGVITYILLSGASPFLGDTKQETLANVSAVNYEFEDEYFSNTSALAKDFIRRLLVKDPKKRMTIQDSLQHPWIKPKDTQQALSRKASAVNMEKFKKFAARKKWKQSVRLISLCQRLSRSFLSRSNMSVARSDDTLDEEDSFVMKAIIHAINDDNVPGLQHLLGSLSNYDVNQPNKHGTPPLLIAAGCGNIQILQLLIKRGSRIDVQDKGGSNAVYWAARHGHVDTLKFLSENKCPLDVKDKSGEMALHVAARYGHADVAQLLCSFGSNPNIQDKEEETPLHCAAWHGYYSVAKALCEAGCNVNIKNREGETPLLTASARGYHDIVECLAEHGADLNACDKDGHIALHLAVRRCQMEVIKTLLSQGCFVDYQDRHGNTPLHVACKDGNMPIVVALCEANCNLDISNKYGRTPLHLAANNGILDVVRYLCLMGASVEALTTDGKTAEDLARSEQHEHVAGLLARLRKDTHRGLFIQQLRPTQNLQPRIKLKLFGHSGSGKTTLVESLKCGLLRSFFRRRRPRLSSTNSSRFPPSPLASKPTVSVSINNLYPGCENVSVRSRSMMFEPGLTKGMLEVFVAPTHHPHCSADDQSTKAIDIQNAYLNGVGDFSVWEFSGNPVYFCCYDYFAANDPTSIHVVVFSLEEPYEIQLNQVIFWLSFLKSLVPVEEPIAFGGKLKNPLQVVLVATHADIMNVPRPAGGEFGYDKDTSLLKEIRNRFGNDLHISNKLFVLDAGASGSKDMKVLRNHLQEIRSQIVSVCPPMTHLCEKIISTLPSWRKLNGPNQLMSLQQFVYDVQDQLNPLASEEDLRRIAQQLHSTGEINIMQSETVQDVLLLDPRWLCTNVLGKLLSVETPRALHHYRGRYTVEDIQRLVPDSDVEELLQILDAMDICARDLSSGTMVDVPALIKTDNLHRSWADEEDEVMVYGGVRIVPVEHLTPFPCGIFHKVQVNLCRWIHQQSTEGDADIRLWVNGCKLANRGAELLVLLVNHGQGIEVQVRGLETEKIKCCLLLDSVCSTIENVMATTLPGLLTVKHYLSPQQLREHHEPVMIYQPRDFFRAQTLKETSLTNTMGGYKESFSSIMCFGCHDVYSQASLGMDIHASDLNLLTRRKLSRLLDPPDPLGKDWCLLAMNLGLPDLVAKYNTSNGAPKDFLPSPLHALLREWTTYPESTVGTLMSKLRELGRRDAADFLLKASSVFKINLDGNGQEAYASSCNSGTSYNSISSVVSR
Sequence of MAP kinase-activated protein kinase 3 (Homo sapiens) (Q16644 whole entry, looked up): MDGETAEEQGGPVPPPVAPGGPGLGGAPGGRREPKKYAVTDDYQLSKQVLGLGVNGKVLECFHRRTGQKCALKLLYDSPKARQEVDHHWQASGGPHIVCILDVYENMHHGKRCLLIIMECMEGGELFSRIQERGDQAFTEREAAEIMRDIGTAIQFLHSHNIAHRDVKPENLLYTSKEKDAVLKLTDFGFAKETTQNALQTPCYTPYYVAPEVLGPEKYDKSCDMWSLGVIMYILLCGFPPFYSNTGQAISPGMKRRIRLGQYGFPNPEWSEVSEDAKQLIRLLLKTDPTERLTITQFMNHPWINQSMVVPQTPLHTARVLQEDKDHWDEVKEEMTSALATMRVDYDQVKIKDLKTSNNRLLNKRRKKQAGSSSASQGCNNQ
Sequence of MAP kinase-activated protein kinase 2 (Homo sapiens) (P49137 whole entry, looked up): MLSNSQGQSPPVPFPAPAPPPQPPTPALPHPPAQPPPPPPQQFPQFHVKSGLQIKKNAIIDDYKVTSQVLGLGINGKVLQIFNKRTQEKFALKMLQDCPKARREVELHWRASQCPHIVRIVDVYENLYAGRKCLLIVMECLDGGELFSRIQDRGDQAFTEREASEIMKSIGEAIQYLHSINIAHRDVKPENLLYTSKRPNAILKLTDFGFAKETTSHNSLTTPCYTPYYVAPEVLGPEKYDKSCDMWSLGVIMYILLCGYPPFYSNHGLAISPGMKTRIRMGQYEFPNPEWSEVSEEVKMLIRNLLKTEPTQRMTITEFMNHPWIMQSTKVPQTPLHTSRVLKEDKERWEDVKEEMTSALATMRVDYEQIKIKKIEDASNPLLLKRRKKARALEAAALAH
Sequence of Maternal embryonic leucine zipper kinase (Homo sapiens) (Q14680 whole entry, looked up): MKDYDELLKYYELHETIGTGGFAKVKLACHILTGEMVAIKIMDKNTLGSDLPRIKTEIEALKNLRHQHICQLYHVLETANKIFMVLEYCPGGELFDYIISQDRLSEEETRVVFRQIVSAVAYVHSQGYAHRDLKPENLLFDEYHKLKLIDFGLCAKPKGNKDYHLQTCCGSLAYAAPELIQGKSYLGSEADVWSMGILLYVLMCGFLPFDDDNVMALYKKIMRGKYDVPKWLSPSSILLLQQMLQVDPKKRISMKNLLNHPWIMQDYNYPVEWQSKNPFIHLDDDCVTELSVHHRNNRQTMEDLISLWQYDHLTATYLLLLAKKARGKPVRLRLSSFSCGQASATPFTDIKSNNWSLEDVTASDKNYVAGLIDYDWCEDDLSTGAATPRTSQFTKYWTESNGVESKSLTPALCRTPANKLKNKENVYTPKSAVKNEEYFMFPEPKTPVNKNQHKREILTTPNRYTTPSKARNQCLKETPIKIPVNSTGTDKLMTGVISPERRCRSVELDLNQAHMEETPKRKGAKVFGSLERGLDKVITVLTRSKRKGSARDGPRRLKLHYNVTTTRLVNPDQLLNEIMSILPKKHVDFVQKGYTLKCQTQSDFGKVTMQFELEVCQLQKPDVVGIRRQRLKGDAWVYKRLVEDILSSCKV
Sequence of MAP kinase-interacting serine/threonine-protein kinase 2 (Homo sapiens) (Q9HBH9 whole entry, looked up): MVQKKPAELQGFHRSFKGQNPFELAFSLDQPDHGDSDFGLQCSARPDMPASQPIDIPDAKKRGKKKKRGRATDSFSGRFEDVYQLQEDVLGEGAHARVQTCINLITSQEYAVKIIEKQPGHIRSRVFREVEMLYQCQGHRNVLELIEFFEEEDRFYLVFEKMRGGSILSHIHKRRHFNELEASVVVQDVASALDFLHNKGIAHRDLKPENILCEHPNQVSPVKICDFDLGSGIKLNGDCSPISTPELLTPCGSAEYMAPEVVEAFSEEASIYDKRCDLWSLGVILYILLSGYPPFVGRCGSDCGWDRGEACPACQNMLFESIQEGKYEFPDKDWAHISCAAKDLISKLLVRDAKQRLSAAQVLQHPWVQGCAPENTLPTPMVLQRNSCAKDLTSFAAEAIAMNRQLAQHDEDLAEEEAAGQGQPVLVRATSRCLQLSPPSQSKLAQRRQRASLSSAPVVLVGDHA

SMILES | inhibition [1] | inhibition [2] | inhibition [3] | inhibition [4] | inhibition [5] | inhibition [6] | inhibition [7] | inhibition [8] | inhibition [9] | inhibition [10] | inhibition [11] | inhibition [12] | inhibition [13] | inhibition [14] | inhibition [15] | inhibition [16] | inhibition [17] | inhibition [18] | inhibition [19] | inhibition [20]
O=C1Nc2ccc(I)cc2C1=Cc1cc(Br)c(O)c(Br)c1 | -4.68% | 0.92% | 1.91% | 1.65% | 4.08% | 2.77% | 3.75% | 0.84% | 2.09% | -0.57% | 2.16% | 1.14% | 2.32% | 2.86% | 13.8% | 2.2% | 7.73% | 2.51% | 17.6% | -0.39%
C#Cc1cccc(Nc2ncnc3ccc(OCCCCNCCS(C)(=O)=O)cc23)c1 | 2.74% | -0.45% | -4.44% | 2.15% | 1.98% | 4.84% | 4.44% | 5.11% | 8.02% | 5.17% | 6.08% | 2.28% | 3.56% | 3.6% | 8.09% | 9.11% | 46.7% | 4.73% | 31.8% | 1.67%
c1ccc(Oc2ccc(Nc3ncc(-c4ccccc4)o3)cc2)cc1 | 0.04% | 0.28% | -1.82% | 0.81% | 0.09% | 1.72% | 1.73% | 1.66% | 0.44% | -0.01% | -0.43% | -0.01% | 0.55% | 2.47% | 2.86% | 1.08% | 4.15% | 0.86% | 2.44% | -0.89%
Fc1ccc(-c2ncn(C3CCNCC3)c2-c2ccnc(Oc3ccc(Oc4ccccc4)cc3)n2)cc1 | 13.2% | -0.37% | 2.31% | 5.15% | 7.84% | 37.5% | 46.2% | 2.1% | 4.13% | 2.76% | 2.05% | 0.75% | 2.59% | 6.35% | 11.1% | 1.1% | 1.53% | 0.72% | 1.76% | 2.71%
CN(C)CCCNc1nccc(-c2c(-c3ccc(F)cc3)nn3cc(C(F)(F)F)ccc23)n1 | 0.77% | -2.25% | -1.62% | -0.13% | 0.05% | 8.23% | 22.7% | 3.37% | 1.8% | 3.54% | 3% | 1.09% | 2.72% | 1.14% | 2.95% | 1.94% | 8.83% | 0.89% | 6.51% | -0.22%
CCc1cccc(CC)c1/C=C/c1cncc(C(=O)NC)c1 | 4.2% | 1.1% | 1.19% | 0.82% | 0.99% | 4.47% | 3.44% | 2.28% | 1.27% | 3.86% | 0.43% | 0.15% | 1.03% | 1.61% | 3.83% | 1.04% | 3.27% | 0.49% | 1.79% | -0.01%
NS(=O)(=O)c1ccc(Nc2cc(-c3ccc(O)c(F)c3)n[nH]2)cc1 | -3.49% | 2.54% | -2.22% | -1.97% | -1.79% | -0.95% | -0.99% | 0.41% | 8.64% | 0.26% | 4.97% | 1.26% | 11.7% | -5.49% | 39.3% | -0.77% | 6.93% | 0.26% | 7.33% | 0.4%
O=C1NC(=O)C(c2cccc(Cl)c2)=C1Nc1ccc(Cl)c(C(=O)O)c1 | 3.41% | 0.79% | -4.18% | 1.73% | 1.21% | 2.96% | 3.57% | 2.35% | 3.49% | 3.32% | 8% | 0.26% | 1.44% | -0.69% | 3.67% | 3.32% | 5.32% | 2.61% | 4% | -2.87%
NC(=O)c1cc(-c2ccncc2)cc(-c2ccccc2)c1N | -2.35% | 1.2% | 1.19% | -0.48% | -0.33% | 1.32% | -0.36% | 4.42% | 8.02% | 5.42% | 11.9% | 2.69% | 1.61% | 4.36% | 7.85% | 3.23% | 9.56% | 2.09% | 6.55% | 2.08%
COc1ccc2cc(-c3c(-c4ccncc4)nc(-c4ccc(S(C)(=O)=O)cc4C)n3C)ccc2c1 | -3.68% | 0.26% | -1.72% | -0.32% | -1.32% | -1.15% | 1.63% | 3.38% | 4.84% | 1.58% | 2.48% | 2.52% | 1.32% | 6.13% | 9.41% | 2.6% | 6.69% | 1.75% | 3.34% | 0.73%
COc1cc(Nc2ncc(-c3ccccc3)o2)cc(OC)c1OC | 1.28% | -1.54% | 1.6% | -1.14% | -0.59% | -1.98% | -2.22% | 2.34% | 15.6% | 2.51% | 22.1% | 2.46% | 13.4% | -0.49% | 5.74% | 4.6% | 30.4% | 1.26% | 24.2% | 2.94%
CCc1ccc(Oc2nccc(-c3c(-c4ccc(F)cc4)ncn3C3CCNCC3)n2)cc1 | 4.64% | -0.57% | 1.55% | 1.96% | 3.67% | 36.5% | 37.5% | 3.13% | 7.96% | 3.13% | 7.86% | 2.89% | 4.67% | 6.32% | 5.64% | 2.17% | 4.48% | 3.36% | 3.52% | 1.93%
NCc1ccc(-n2c(-c3nonc3N)nc3cnccc32)cc1 | 9.98% | -0.49% | 2.47% | 1.78% | 1.8% | 4.33% | 4.65% | 6.36% | 23.2% | 5.76% | 22.6% | 4.49% | 13.3% | 33.9% | 88.2% | 4.41% | 13.6% | 1.06% | 10.1% | 4.09%
